# Inconclusive results are not listed. For some of these results: Entries with a potency or affinity are not part of this list. The source made the active and inactive calls. The rule behind the calls is not given here.
# Legend:
# [1] = tested on: Aerobactin synthetase IucA (Klebsiella pneumoniae hvKP1); assay: Biochemical IucA enzyme inhibition primary screen of the Spectrum library (AID 1346200); conditions: malachite green pyrophosphate, A620, at 8 µM, stronger effect = lower value;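 note: 100% = wells without compound and 0% = wells lacking enzyme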
# [2] = tested on: Aerobactin synthetase IucA (Klebsiella pneumoniae, hypervirulent); assay: IucA enzyme inhibition, biochemical, LOPAC library, absorbance readout (AID 1346212); conditions: IucA enzyme assay, absorbance (OD) readout; stronger effect = lower value; concentration not given here;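 note: 100% = no compound wells and 0% = no enzyme wells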
# [3] = polyglutamine-triggered caspase-3 activation inhibitors, cell-based (AID 1583); conditions: polyglutamine-induced caspase-3 activation, cell assay; stronger effect = higher value;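 tested at 10 µM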
# [4] = molecular target: Huntingtin (Homo sapiens) (UniProt P42858); assay: inhibitors of mutant Htt aggregation in vitro, dose response, QA1 (AID 1584); conditions: in vitro mutant huntingtin aggregation assay; confirmation test; at 10 µM; stronger effect = lower value
# Sequence of Huntingtin (Homo sapiens) (P42858 whole entry, looked up): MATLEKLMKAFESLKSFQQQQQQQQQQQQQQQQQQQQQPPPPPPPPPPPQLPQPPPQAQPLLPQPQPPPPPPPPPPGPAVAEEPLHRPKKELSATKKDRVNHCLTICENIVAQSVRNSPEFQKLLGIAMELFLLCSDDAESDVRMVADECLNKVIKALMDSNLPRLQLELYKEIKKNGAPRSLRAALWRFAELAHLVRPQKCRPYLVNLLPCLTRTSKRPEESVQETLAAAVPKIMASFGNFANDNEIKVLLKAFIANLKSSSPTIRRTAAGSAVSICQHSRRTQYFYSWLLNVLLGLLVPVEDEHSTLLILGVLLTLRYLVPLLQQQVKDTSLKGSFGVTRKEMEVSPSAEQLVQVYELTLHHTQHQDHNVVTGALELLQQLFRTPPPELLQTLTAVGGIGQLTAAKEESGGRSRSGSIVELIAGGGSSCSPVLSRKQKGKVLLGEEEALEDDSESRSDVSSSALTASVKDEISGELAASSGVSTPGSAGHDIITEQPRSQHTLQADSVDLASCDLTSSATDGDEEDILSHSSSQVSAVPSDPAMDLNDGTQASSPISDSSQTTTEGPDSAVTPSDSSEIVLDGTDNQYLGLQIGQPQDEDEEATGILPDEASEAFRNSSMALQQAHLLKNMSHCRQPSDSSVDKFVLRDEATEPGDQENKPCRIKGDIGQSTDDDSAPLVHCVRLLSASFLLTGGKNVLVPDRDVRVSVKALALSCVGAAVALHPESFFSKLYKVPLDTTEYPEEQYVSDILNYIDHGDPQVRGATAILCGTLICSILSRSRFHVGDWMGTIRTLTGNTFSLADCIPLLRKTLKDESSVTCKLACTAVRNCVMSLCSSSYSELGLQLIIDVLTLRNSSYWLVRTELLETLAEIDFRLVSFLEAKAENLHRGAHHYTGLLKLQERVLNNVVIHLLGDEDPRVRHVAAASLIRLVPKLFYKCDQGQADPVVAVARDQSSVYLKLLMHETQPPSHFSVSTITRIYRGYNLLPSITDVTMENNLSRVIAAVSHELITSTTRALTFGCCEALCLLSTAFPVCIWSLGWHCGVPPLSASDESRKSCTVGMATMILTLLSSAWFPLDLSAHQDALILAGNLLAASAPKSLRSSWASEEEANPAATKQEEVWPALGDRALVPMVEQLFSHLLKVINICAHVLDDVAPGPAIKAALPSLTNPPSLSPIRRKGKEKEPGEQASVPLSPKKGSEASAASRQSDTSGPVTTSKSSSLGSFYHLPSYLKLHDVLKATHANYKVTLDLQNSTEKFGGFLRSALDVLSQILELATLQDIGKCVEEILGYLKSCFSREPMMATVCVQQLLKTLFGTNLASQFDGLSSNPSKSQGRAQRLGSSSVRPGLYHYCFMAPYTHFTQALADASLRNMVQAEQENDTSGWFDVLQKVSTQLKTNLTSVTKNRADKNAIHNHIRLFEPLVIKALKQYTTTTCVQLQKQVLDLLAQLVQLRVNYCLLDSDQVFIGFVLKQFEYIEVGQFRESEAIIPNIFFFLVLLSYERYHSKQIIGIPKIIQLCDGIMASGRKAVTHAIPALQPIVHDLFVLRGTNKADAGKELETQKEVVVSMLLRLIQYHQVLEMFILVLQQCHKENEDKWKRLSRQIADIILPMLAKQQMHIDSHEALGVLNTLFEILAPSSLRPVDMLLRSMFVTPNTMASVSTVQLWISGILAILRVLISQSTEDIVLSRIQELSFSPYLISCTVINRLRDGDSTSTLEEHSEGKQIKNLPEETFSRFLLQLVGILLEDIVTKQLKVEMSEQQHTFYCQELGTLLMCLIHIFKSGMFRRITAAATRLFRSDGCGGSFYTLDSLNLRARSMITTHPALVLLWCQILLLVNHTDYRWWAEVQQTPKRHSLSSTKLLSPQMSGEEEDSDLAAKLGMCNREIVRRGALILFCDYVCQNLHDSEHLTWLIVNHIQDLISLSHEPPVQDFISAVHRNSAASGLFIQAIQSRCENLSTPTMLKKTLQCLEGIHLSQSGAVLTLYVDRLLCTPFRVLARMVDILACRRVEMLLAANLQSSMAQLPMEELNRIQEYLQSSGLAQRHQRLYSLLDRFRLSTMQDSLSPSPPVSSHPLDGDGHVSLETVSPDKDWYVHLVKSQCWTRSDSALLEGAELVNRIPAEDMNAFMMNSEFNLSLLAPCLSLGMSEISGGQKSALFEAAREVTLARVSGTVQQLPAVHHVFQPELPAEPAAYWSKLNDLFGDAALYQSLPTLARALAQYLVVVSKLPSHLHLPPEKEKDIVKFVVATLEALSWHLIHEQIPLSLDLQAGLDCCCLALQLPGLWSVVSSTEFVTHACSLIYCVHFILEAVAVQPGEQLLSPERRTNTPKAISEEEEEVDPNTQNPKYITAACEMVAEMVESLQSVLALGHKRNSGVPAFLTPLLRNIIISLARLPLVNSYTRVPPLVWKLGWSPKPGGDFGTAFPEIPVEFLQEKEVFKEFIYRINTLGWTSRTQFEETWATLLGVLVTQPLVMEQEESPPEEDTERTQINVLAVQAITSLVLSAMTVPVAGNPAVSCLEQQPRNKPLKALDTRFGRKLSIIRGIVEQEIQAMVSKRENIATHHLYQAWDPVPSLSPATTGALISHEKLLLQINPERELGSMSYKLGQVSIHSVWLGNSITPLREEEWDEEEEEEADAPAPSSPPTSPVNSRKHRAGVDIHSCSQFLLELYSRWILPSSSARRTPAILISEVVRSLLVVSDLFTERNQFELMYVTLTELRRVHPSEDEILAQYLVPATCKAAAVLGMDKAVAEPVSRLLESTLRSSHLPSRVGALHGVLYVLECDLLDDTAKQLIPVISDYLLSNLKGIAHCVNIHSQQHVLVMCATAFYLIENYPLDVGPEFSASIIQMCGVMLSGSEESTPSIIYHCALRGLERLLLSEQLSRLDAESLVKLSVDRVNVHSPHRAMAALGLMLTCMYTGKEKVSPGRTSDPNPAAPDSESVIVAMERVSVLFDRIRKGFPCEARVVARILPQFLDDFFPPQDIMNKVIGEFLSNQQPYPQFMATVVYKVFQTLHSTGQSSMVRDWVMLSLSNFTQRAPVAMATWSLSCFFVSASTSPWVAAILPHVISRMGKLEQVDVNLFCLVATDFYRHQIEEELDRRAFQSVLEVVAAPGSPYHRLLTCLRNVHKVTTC
# [5] = suppressors of polyQ aggregation in yeast, 75Q-TubU reporter (AID 1593); conditions: Yeast 75Q polyglutamine aggregation reporter
# [6] = rescue of polyQ-huntingtin neuronal dysfunction in worms, whole organism, C. elegans mechanosensory neurons, N-terminal huntingtin (AID 1599); conditions: touch response, stronger effect = higher value
# [7] = inhibitors of mitochondrial cytochrome c release, biochemical, purified mitochondria (AID 1603); conditions: stronger effect = lower value;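 note: mouse liver mitochondria challenged with calcium chloride; signal normalized to the plate average as 100%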
# [8] = inhibitors of polyQ protein aggregation (AID 1604); conditions: polyglutamine-induced protein aggregation inhibition assay; stronger effect = higher value; tested at 2.5 µM
# [9] = enhancers of glutamate uptake in motor neurons, MN-1 cell line (AID 1612); conditions: MN-1 motor neuron cells, stronger effect = higher value;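 note: tested at 1 µM final; 0% = mean of DMSO vehicle wells on each plate; positive means more glutamate uptake than control and negative means less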
# [10] = suppressors of polyglutamine aggregation in yeast, 75Q-TubH (AID 1616); conditions: S. cerevisiae 75Q-TubH polyglutamine aggregation suppression; stronger effect = higher value
# [11] = reducers of polyQ inclusions in PC12 cells, cell-based, NGF-treated PC12, GFPQ80 (AID 1614); conditions: PC12 NGF-treated GFP-polyQ80 inclusion reduction;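 note: lower means fewer inclusions and 0 means no inclusions at all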
compound,measurement,setting,value
NCCCC(=O)O,activity remaining,[1],119% (inactive)
same,remaining activity,[2],123% (inactive)
O=[N+]([O-])c1cccc2c(Br)[nH]nc12,activity remaining,[1],118% (inactive)
same,remaining activity,[2],110% (inactive)
CN(C)CCOC(C)(c1ccccc1)c1ccccn1 (centres undefined),activity remaining,[1],104% (inactive)
same,remaining activity,[2],101% (inactive)
COc1ccc(Cl)cc1C(=O)NCCc1ccc(S(=O)(=O)NC(=O)NC2CCCCC2)cc1,activity remaining,[1],91.3% (inactive)
same,remaining activity,[2],120% (inactive)
CC(C)C(=O)Nc1ccc([N+](=O)[O-])c(C(F)(F)F)c1,activity remaining,[1],115% (inactive)
same,remaining activity,[2],97.1% (inactive)
COCCOC(=O)C1=C(C)NC(C)=C(C(=O)OC(C)C)C1c1cccc([N+](=O)[O-])c1 (centres undefined),activity remaining,[1],118% (inactive)
same,remaining activity,[2],111% (inactive)
COc1cc2nc(N3CCN(C(=O)C4CCCO4)CC3)nc(N)c2cc1OC (centres undefined),activity remaining,[1],119% (inactive)
same,remaining activity,[2],102% (inactive)
CCN(CC)C(=S)SSC(=S)N(CC)CC,activity remaining,[1],90.4% (inactive)
same,remaining activity,[2],89.3% (inactive)
CCCC(CCC)C(=O)O,activity remaining,[1],108% (inactive)
same,remaining activity,[2],110% (inactive)
COC(=O)[C@H]1[C@H]2C[C@H]3c4[nH]c5ccccc5c4CCN3C[C@H]2CC[C@@H]1O,activity remaining,[1],107% (inactive)
same,remaining activity,[2],95.4% (inactive)
CN(C)c1nc(N(C)C)nc(N(C)C)n1,activity remaining,[1],118% (inactive)
same,remaining activity,[2],120% (inactive)
C[C@H]1c2cccc(O)c2C(O)=C2C(=O)[C@]3(O)C(O)=C(C(N)=O)C(=O)[C@@H](N(C)C)[C@@H]3[C@@H](O)[C@@H]21,activity remaining,[1],93.8% (inactive)
same,remaining activity,[2],104% (inactive)
CC(=O)OCC1=C(C(=O)O)N2C(=O)[C@@H](NC(=O)CSc3ccncc3)[C@H]2SC1,activity remaining,[1],109% (inactive)
same,remaining activity,[2],113% (inactive)
O=C1c2c(O)ccc(O)c2C(=O)c2c(NCCNCCO)ccc(NCCNCCO)c21,activity remaining,[1],107% (inactive)
same,remaining activity,[2],110% (inactive)
COC(=O)[C@H]1[C@H]2C[C@@H]3c4[nH]c5cc(OC)ccc5c4CCN3C[C@H]2C[C@@H](OC(=O)c2cc(OC)c(OC)c(OC)c2)[C@@H]1OC,activity remaining,[1],109% (inactive)
same,remaining activity,[2],102% (inactive)
O=C(O)c1cccnc1Nc1cccc(C(F)(F)F)c1,activity remaining,[1],117% (inactive)
same,remaining activity,[2],115% (inactive)
CC(C)(C)NCC(O)c1cc(O)cc(O)c1 (centres undefined),activity remaining,[1],109% (inactive)
same,remaining activity,[2],109% (inactive)
CCSC(=N)N,activity remaining,[1],103% (inactive)
same,remaining activity,[2],93.6% (inactive)
Cc1cc(C(C)(C)C)cc(C)c1CC1=NCCN1,activity remaining,[1],126% (inactive)
same,remaining activity,[2],115% (inactive)
O=C1NCC2(CCN(CCc3ccccc3)CC2)O1,activity remaining,[1],111% (inactive)
same,remaining activity,[2],97.8% (inactive)
OCCN1CCN(CCCN2c3ccccc3Sc3ccc(Cl)cc32)CC1,activity remaining,[1],121% (inactive)
same,remaining activity,[2],112% (inactive)
C[C@H](CS)C(=O)N1CCC[C@H]1C(=O)O,activity remaining,[1],99.1% (inactive)
same,remaining activity,[2],99.3% (inactive)
NC(=O)NO,activity remaining,[1],121% (inactive)
same,remaining activity,[2],117% (inactive)
CC1=C(/C=C/C(C)=C/C=C/C(C)=C\C(=O)O)C(C)(C)CCC1,activity remaining,[1],116% (inactive)
same,remaining activity,[2],85.8% (inactive)
C[n+]1cc2c3c(ccc2c2ccc4cc5c(cc4c21)OCO5)OCO3,inhibition,[3],89.4%
same,aggregation ratio,[4],0.44
same,score,[5],0.8
same,rescue above control,[6],-18
same,cytochrome c release ratio,[7],1.22
same,inhibition of aggregation,[8],-2.89%
same,glutamate uptake change,[9],-11.9%
same,aggregation suppression score,[10],0.576
COc1cc([C@@H]2c3cc4c(cc3[C@H](O)[C@H]3COC(=O)[C@H]23)OCO4)cc(OC)c1OC,inhibition,[3],-31.7%
same,score,[5],0.81
same,rescue above control,[6],-13.8
same,cytochrome c release ratio,[7],1.06
same,inhibition of aggregation,[8],58.9%
same,glutamate uptake change,[9],21.3%
same,inclusion score,[11],2
same,aggregation suppression score,[10],0.784

# — PubChem BioAssay
